Screens as filed in PubChem.
An excerpt weighted towards active compounds, which were near 21% of everything screened.
NS1 inh – qHTS Assay for Inhibitors of Influenza NS1 Protein Function; Potency, µM (highest dose often 46.1 µM); hit rate 0.4% among 270,000; AID 2326, 2010; calls by dose curve; further: actives are rising curves; nearly all actives have a fitted effect of over 50% in size
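Growth recovery, yeast-based: influenza A NS1 expressed in S. cerevisiae causes slow growth, and suppressors are detected by OD600. The parent strain without NS1 is used as positive control.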
Pf growth 48h – Primary qHTS for delayed death inhibitors of the malarial parasite plastid, 48 hour incubation | P. falciparum luciferase growth in erythrocytes, 48 h | Potency, µM (doses to about 28.7 µM), hits mostly inhibitors | hit rate 5.9% among 310,000
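Luminescence readout; reporter = integrated firefly luciferase in P. falciparum. RBC culture at 2% hematocrit, 0.1% parasitemia final, 37 C/5% CO2; decreased signal taken as growth inhibition.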
Pf growth 96h – Primary qHTS for delayed death inhibitors of the malarial parasite plastid, 96 hour incubation | P. falciparum luciferase reporter growth, 96 h | Potency, µM (series often up to 28.7 µM), usual class: inhibitors | hit rate 6.9% among 320,000 | AID 504834, 2011
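Two parasite generations (96 h, 37 C, 5% CO2) of compound exposure in infected erythrocytes (0.05% parasitemia, 2% hematocrit). Luciferase-reporter P. falciparum; decreased luminescence indicates inhibited growth, aimed at apicoplast-acting delayed death.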
Giardia FBPA inh – qHTS Assay for Inhibitors of Fructose-1,6-bisphosphate Aldolase from Giardia Lamblia; purified Giardia FBPA; Potency, µM (highest dose often 59.6 µM), hits mostly inhibitors; hit rate 0.71% among 290,000; further: nearly all actives have a fitted effect of over 55% in size
Target sequence (A8B2U2 whole entry, looked up): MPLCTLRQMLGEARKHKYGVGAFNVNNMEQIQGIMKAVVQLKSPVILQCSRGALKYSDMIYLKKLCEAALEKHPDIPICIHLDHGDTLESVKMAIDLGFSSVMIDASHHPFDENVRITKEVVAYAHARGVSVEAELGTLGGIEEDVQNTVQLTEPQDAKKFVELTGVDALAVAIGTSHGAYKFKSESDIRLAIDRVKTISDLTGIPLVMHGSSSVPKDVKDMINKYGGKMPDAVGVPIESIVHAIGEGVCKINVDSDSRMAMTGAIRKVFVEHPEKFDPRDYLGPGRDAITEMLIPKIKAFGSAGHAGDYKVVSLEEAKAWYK
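Giardia FBPA (40 nM reagent) was preincubated 10 min at RT with compound (up to 57.5 uM final), then substrate plus GAPDH/TPI/NAD/arsenate coupling system with diaphorase/resazurin was added; resorufin fluorescence (525/598 nm) was read after 20 min.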
Shiga toxin inh – A qHTS for Small Molecule Inhibitors of Shiga Toxin | AID 2315, 2010 | Vero cells, Shiga toxin protein synthesis inhibition reporter | inhibition, % at 38.7 µM | hit rate 9.2% among 290,000; in the data active means inhibition mostly above about 28%, no sharp cut-off; inactive means mostly below about 43%
Cycloheximide cs – Cycloheximide Counterscreen for Small Molecule Inhibitors of Shiga Toxin; cell reporter, cycloheximide protein synthesis inhibition counterscreen; max response, %; hit rate 12% among 300,000; AID 2314, 2010; in the data active means max response mostly above about 13%, no sharp cut-off; inactive means mostly below about 14%; further: read at 38.3 µM for the half of the compounds with a filed dose
Of the large screens only hits and unclear results are named; the others gave an inactive call. Unless noted, the call rests on the fitted dose curve; in most records, active means well fitted curve in the direction sought with a large enough effect; inconclusive means small, poorly fitted or top-dose-only effect, or another doubt; inactive means no such curve, though single readings can be large; an effect the other way counts as inactive or inconclusive.

Cc1cc(O)c(-c2cc(C(=O)Nc3ccc(S(=O)(=O)N4CCOCC4)cc3)[nH]n2)cc1C	Pf growth 48h 1.9µM
COc1ccc(C(=O)NC(=S)Nc2cccc(NC(=O)c3ccco3)c2)cc1[N+](=O)[O-]	none
C[C@H](NC(=O)[C@H]1N2C(=O)c3ccccc3C2SC1(C)C)C(=O)N1CCC[C@H]1C(=O)O (stereo partly specified)	Pf growth 48h inconclusive, Pf growth 96h inconclusive, Giardia FBPA inh inconclusive
O=C(Nc1ccc(Cl)cc1)Nn1cnc2ccccc2c1=O	Shiga toxin inh 48, Cycloheximide cs 24
CC(=O)O[C@]1(C(C)=O)CC[C@H]2C3C=C(Cl)C4=CC(=O)[C@@H]5C[C@H]5[C@]4(C)C3CC[C@@]21C (stereo partly specified)	none (no result: Pf growth 48h, Pf growth 96h, Shiga toxin inh, Cycloheximide cs)
O=C(OCCOCCO)c1ccccc1Nc1cccc(C(F)(F)F)c1	none (no result: NS1 inh, Shiga toxin inh, Cycloheximide cs)
NS(=O)(=O)c1ccc(CCNCc2cccnc2)cc1	Giardia FBPA inh inconclusive
O=C(O)CCC(=O)Nc1ccccc1C(=O)NCCc1ccccc1	Shiga toxin inh 72.6, Cycloheximide cs 44.8
CCOC(=O)CCc1c(C)nc(SCCN2CCCC2)c(C#N)c1C	Pf growth 48h inconclusive, Pf growth 96h 5.22µM
Cc1ccc(-c2[nH]c(-c3ccc(C(=O)O)cc3)nc2-c2ccccc2)cc1	Pf growth 96h 10.4µM
COC1=C(N)C(=O)c2nc(-c3nc(C(=O)O)c(C)c(-c4ccc(OC)c(OC)c4O)c3N)ccc2C1=O	Pf growth 48h 0.052µM, Pf growth 96h 0.019µM, Giardia FBPA inh inconclusive
COc1ccccc1NC(=O)C(C)OC(=O)CCNS(=O)(=O)c1cccc(C(F)(F)F)c1 (stereo unspecified)	Pf growth 48h inconclusive (no result: NS1 inh, Giardia FBPA inh, Shiga toxin inh, Cycloheximide cs)
C/C(=N\NC(=O)c1ccc(NS(=O)(=O)c2cccs2)cc1)c1ccc(C(C)(C)C)cc1	Pf growth 96h inconclusive
COc1ccc(OC)c(-c2cn(S(=O)(=O)c3ccccc3)nc2N)c1	Pf growth 96h 15µM (no result: Pf growth 48h)
O=C(Nc1ccc(Cl)cc1)c1ccc2snnc2c1	Pf growth 96h inconclusive, Shiga toxin inh 38, Cycloheximide cs 37
CC(C)(C(=O)c1cccnc1)c1cccnc1	none (no result: NS1 inh, Shiga toxin inh, Cycloheximide cs)
CCCCn1cnc2c([nH]c3cc(OC)ccc32)c1=O	none
Cc1ccc2c(CN3CCN(Cc4ccccc4)CC3)cc(=O)oc2c1C	Pf growth 96h inconclusive
C/C(CC(=O)Nc1ccc(C)c(Cl)c1)=N\NC(=O)c1cccc(O)c1	Pf growth 96h inconclusive, Shiga toxin inh 56, Cycloheximide cs 57
Cc1cc(OCC(=O)NC2CC2)c2c(C)c(C)c(=O)oc2c1	none (no result: Giardia FBPA inh)
O=C(CC(=O)NC1CCCCC1)N/N=C/c1ccccc1[N+](=O)[O-]	Pf growth 96h inconclusive, Shiga toxin inh 47, Cycloheximide cs 29
O=C(Nc1nc(-c2cccs2)cs1)c1ccc(Cl)s1	Pf growth 96h inconclusive, Shiga toxin inh 38.9, Cycloheximide cs 41.9
Cc1cccc(-n2cnc3sc(C)c(C)c3c2=O)c1	Pf growth 48h inconclusive
Nc1ccccc1NC1=CC(=O)CC(c2ccco2)C1 (stereo unspecified)	Pf growth 48h inconclusive, Shiga toxin inh 72, Cycloheximide cs 47 (no result: Pf growth 96h)
CCN1CCN(Cc2ccc3c(c2)Cc2ccccc2-3)CC1	Pf growth 48h inconclusive
CCCCn1c(N)c(N(CCOC)C(=O)c2oc3ccc(OCC)cc3c2C)c(=O)[nH]c1=O	Pf growth 96h inconclusive (no result: NS1 inh, Giardia FBPA inh, Shiga toxin inh, Cycloheximide cs)
CCCn1c(SCC(=O)Nc2cc(S(=O)(=O)N3CCCCC3)ccc2C)n[nH]c1=O	Pf growth 96h inconclusive (no result: NS1 inh, Giardia FBPA inh, Shiga toxin inh, Cycloheximide cs)
COc1cccc(C(C(=O)NC2CCCCC2)N(C(=O)c2ccccn2)c2cccnc2)c1 (stereo unspecified)	Pf growth 96h 1.7µM
O=C(CC1C(=O)N(c2ccccc2)C(=O)N1Cc1ccco1)Nc1ccccc1 (stereo unspecified)	Pf growth 96h 15µM
C=CCC1(CC=C)CCCN1C(=O)C1CCC(=O)N(CCc2ccccc2)C1 (stereo unspecified)	Pf growth 48h inconclusive, Pf growth 96h inconclusive, Shiga toxin inh 101.9, Cycloheximide cs 76.7 (no result: Giardia FBPA inh)
CCOc1ccc(C2C(C#N)=C(C)NC3=C2C(=O)c2ccccc23)cc1 (stereo unspecified)	Pf growth 96h 9.3µM (no result: Pf growth 48h)
N#Cc1nc(Cc2ccccc2)oc1NCCN1CCOCC1	none
O=C(Nc1nc2ccccc2s1)c1ccc([N+](=O)[O-])o1	Pf growth 96h inconclusive, Shiga toxin inh 48, Cycloheximide cs 33
COc1ccc(/C=N/NC(=O)c2cc(-c3ccccc3)nc3ccccc23)c(C(=O)O)c1OC	none
COc1ccc(-n2c(O)c(Cc3ccccc3)c(=O)n3nc(-c4ccccc4)c(=O)cc23)cc1	Cycloheximide cs 11
CCOc1ccccc1NC(=O)NNS(=O)(=O)c1cc(OC)ccc1OC	none
COc1ccc(CC(=O)Nc2cccc(-c3nnc(-c4ccco4)o3)c2)cc1	Pf growth 48h inconclusive
Cn1c(SCC(=O)NC2CCCCC2)nnc1-c1ccncc1	Pf growth 96h inconclusive
CCN(CC)C(=O)CSc1nc2ccc(NC(=O)CSc3nnc(COc4ccccc4C)n3C)cc2s1	Pf growth 48h inconclusive, Pf growth 96h 9.3µM
